# Inconclusive results are not listed. Activity calls are given as the source filed them. How the source made its calls, unless noted: active means hit-call score of the fitted dose curve at least 0.9, where 1 is the maximum; inactive means score below 0.9.
# Assays:
# [1] = CCTE_Shafer_MEA_acute_firing_rate_mean: CCTE's Neural Acute Assay for Mean Firing Rate, Shafer Lab (AID 2284009);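 further: analyzed for loss of signal so actives lower firing rate relative to DMSO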
# Method in brief: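 Spontaneous spiking of primary rat cortical networks, DIV 13/15, 37 C. Compound 0.03-40 uM, n ≥3 wells; 40 min baseline vs 40 min treated. Endpoint fitted in loss-of-signal direction against DMSO.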
# [2] = CCTE_Harrill_HTTr_Viability_MCF7: CCTE's 6-hour Cell Viability Assessment for the High-Throughput Transcriptomics (HTTr) Platform, in MCF-7 cells cultured in DMEM + 10% fetal bovine serum, Harrill Lab (AID 2284010)
# Method in brief: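 Propidium iodide exclusion, imaged by high-content analysis, gauged viability after a six-hour exposure across eight concentrations. Cells were MCF-7 grown in DMEM with 10% fetal bovine serum; fits run in both directions against DMSO.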
# [3] = CCTE_Shafer_MEA_acute_burst_number: CCTE's Neural Acute Assay for Single-Electrode Bursts, Shafer Lab (AID 2284013)
# Method in brief: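 Burst totals were derived with adaptive spike detection (8x rms threshold) on filtered signals from rat cortical cultures; change relative to pre-treatment baseline after 40-min compound exposure (0.03-40 uM) was fitted in the negative direction against DMSO.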
# [4] = CCTE_Shafer_MEA_acute_burst_duration_mean: CCTE's Neural Acute Assay for Mean Burst Duration, Shafer Lab (AID 2284014);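 further: hits are decreases in mean burst duration relative to DMSO controls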
# Method in brief: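 Acute exposure of mature rat cortical networks (DIV 13 or 15) grown on microelectrode arrays to 0.03-40 uM compound. Mean burst duration compared with the 40-min pre-dose baseline over a 40-min post-dose recording at 37 C.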
# [5] = CCTE_Shafer_MEA_acute_per_burst_spike_number_mean: CCTE's Neural Acute Assay for Average Number of Spikes Per Burst, Shafer Lab (AID 2284015);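 further: hits are decreases in mean spikes per burst versus baseline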
# Method in brief: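 Read-out: percent change in mean spikes per burst, each well's post-exposure 40-min recording versus its own 40-min baseline. Rat cortical cultures, DIV 13 or 15, compounds 0.03-40 uM; DMSO is negative control, loss-of-signal fitting.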
# [6] = CCTE_Shafer_MEA_acute_interburst_interval_mean: CCTE's Neural Acute Assay for Mean Interburst Interval, Shafer Lab (AID 2284016);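 further: percent change of mean interburst interval versus each well's own pre-dose baseline; curves fitted for decrease in interburst interval relative to DMSO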
# Method in brief: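 Rat cortical cultures, DIV 13/15; 20 min equilibration, 40 min baseline, compound 0.03-40 uM, 40 min re-recording, 37 C. Spikes detected at 8x rms noise (300-5000 Hz band-pass). Endpoint: % change in interburst interval, fitted in loss direction vs DMSO.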
# [7] = CCTE_Shafer_MEA_acute_burst_percentage_mean: CCTE's Neural Acute Assay for Percentage of Spikes in a Burst, Shafer Lab (AID 2284017);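 on AC50: curve fitted for loss of signal so potency reflects decreased burst percentage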
# Method in brief: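 Rat cortical cultures, DIV 13/15, 37 C. Spikes detected at 8x rms noise (300-5000 Hz band-pass). Burst spikes/total spikes averaged across electrodes per well; % change post- vs pre-treatment (40 min each), loss-of-signal fit vs DMSO.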
# [8] = CCTE_Shafer_MEA_acute_burst_percentage_std: CCTE's Neural Acute Assay for Standard Deviation of Burst Percentage, Shafer Lab (AID 2284018);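 further: fitted in the negative direction so actives lower burst percentage SD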
# Method in brief: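 Primary rat cortical neurons on 16-electrode MEA wells were recorded 40 min at baseline (DIV 13 or 15), then 40 min after compound (0.03-40 uM), at 37 C. Well value is SD across electrodes of spikes-in-bursts/total spikes; endpoint is percent change, DMSO-referenced.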
# [9] = CCTE_Shafer_MEA_acute_per_network_burst_spike_number_mean: CCTE's Neural Acute Assay for Average Number of Spikes in a Network Burst, Shafer Lab (AID 2284019)
# Method in brief: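 Acute exposure of rat primary cortical networks (DIV 13/15) on MEAs; adaptive spike detection at 8x rms noise, 37 C. Percent change in spikes per network burst after 40 min with compound (0.03-40 uM), negative direction vs DMSO.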
# [10] = CCTE_Shafer_MEA_acute_per_network_burst_spike_number_std: CCTE's Neural Acute Assay for Standard Deviation of Number of Spikes in a Network Burst, Shafer Lab (AID 2284020);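 further: fitted for decrease in spike-number SD versus DMSO so actives lower it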
# Method in brief: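 Acute MEA exposure, rat cortical neurons, 0.03-40 uM. Per-well % change versus own baseline; DMSO as negative control.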
# [11] = CCTE_Shafer_MEA_acute_per_network_burst_electrodes_number_mean: CCTE's Neural Acute Assay for Mean Number of Electrodes in a Network Burst, Shafer Lab (AID 2284021);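 further: curves fitted for decreases only so hits reduce electrodes per burst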
# Method in brief: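 Cultures of rat cortex neurons were exposed on DIV 13 or 15 to compounds at 0.03-40 uM in at least three wells each. Activity over 40 min before and 40 min after exposure at 37 C gave the percent change in electrodes per network burst.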
# [12] = CCTE_Shafer_MEA_acute_network_burst_percentage: CCTE's Neural Acute Assay for Percentage of Network Bursts, Shafer Lab (AID 2284022);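 further: curves fitted for loss so actives lower network burst percentage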
# Method in brief: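 Cortical neurons from rat were grown over microelectrode arrays and used on day 13 or 15 in vitro. Wells with at least 10 active electrodes received test chemical at 0.03-40 uM. Activity during 40 min of exposure was compared with the preceding 40-min baseline.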
# [13] = CCTE_Shafer_MEA_acute_cross_correlation_area: CCTE's Neural Acute Assay for Area of Cross Correlation, Shafer Lab (AID 2284024);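 further: rat primary cortical neuron networks on 48-well MEA at DIV 13 or 15 with 40 min exposure; area under pooled inter-electrode spike cross-correlation near zero lag as percent change from own baseline; curves fitted for loss of cross-correlation area so actives lower synchrony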
# Method in brief: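 Acute exposure of mature rat cortical networks (day 13 or 15 post-plating) to 0.03-40 uM compound. Spontaneous spiking on MEA, 40 min pre- and post-dose at 37 C.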
# [14] = CCTE_Shafer_MEA_acute_cross_correlation_HWHM: CCTE's Neural Acute Assay for Cross Correlation at Half Width at Half Maximum, Shafer Lab (AID 2284026);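 further: spontaneous network firing of rat primary cortical neurons on multiwell microelectrode arrays; percent change per well from pre-dose baseline in spike cross-correlogram half width; hits are a decrease in cross-correlogram half width relative to DMSO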
# Method in brief: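 Primary cortex (rat), MEA, DIV 13/15; compound 0.03-40 uM; 40 min pre + 40 min post at 37 C; spike threshold 8x rms; wells need ≥10 active electrodes; endpoint = % change in cross-correlogram HWHM vs baseline, DMSO negative control.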
# [15] = CCTE_Harrill_HTTr_CellCount_MCF7: CCTE's Cell Proliferation Assessment for the High-Throughput Transcriptomics (HTTr) Platform, Harrill Lab (AID 2284012; active means hit-call score of the fitted dose curve at least 0.9, where 1 is the maximum;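 further: cells exposed to compound for six hours; intended direction is loss of nuclei count meaning fewer cells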)
# Method in brief: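 Cell count from high-content imaging of Hoechst-labeled nuclei serves as viability/growth readout. Chemicals were applied to MCF-7 cells in eight concentrations for six hours, with fitting in both directions relative to DMSO.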
# [16] = CCTE_Harrill_HTTr_Apoptosis_MCF7: CCTE's 6-hour Apoptosis Assessment for the High-Throughput Transcriptomics (HTTr) Platform, in MCF-7 cells cultured in DMEM + 10% fetal bovine serum, Harrill Lab (AID 2284011)
# Method in brief: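 Cells are dosed with test chemicals at eight concentrations and imaged 6 hours later for caspase-3/7 activity using a green fluorogenic detection reagent. Activity is fitted in both directions against DMSO controls.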
smiles,measurement,setting,value
CC(=O)C(C)=CC1C(C)=CCCC1(C)C (stereo unspecified),outcome,[1],inactive
same,outcome,[2],inactive
same,outcome,[3],inactive
same,outcome,[4],inactive
same,outcome,[5],inactive
same,outcome,[6],inactive
same,AC50,[7],20 µM (active)
same,outcome,[8],inactive
same,outcome,[9],inactive
same,outcome,[10],inactive
same,outcome,[11],inactive
same,outcome,[12],inactive
same,outcome,[13],inactive
same,outcome,[14],inactive
CCCc1cc(=O)[nH]c(=S)[nH]1,outcome,[1],inactive
same,outcome,[2],inactive
same,outcome,[15],inactive
same,outcome,[3],inactive
same,outcome,[4],inactive
same,outcome,[5],inactive
same,outcome,[6],inactive
same,outcome,[7],inactive
same,outcome,[8],inactive
same,outcome,[9],inactive
same,outcome,[10],inactive
same,outcome,[11],inactive
same,outcome,[12],inactive
same,outcome,[13],inactive
same,outcome,[14],inactive
NCC1(Cc2noc(=O)[nH]2)CCCCC1,outcome,[1],inactive
same,outcome,[2],inactive
same,outcome,[16],inactive
same,outcome,[15],inactive
same,outcome,[3],inactive
same,outcome,[4],inactive
same,outcome,[5],inactive
same,outcome,[6],inactive
same,outcome,[7],inactive
same,outcome,[8],inactive
same,outcome,[9],inactive
same,outcome,[10],inactive
same,outcome,[11],inactive
same,outcome,[12],inactive
same,outcome,[13],inactive
same,outcome,[14],inactive
CN[C@H]1CC[C@@H](c2ccc(Cl)c(Cl)c2)c2ccc(S(N)(=O)=O)cc21,outcome,[1],inactive
same,outcome,[2],inactive
same,outcome,[15],inactive
same,outcome,[3],inactive
same,outcome,[4],inactive
same,AC50,[5],20 µM (active)
same,outcome,[6],inactive
same,AC50,[7],31.6 µM (active)
same,outcome,[8],inactive
same,outcome,[9],inactive
same,AC50,[10],20 µM (active)
same,AC50,[11],29.9 µM (active)
same,AC50,[12],31 µM (active)
same,outcome,[13],inactive
same,outcome,[14],inactive
C=CCc1ccc(O)c(OC)c1,outcome,[1],inactive
same,outcome,[2],inactive
same,outcome,[16],inactive
same,outcome,[15],inactive
same,outcome,[3],inactive
same,outcome,[4],inactive
same,outcome,[5],inactive
same,outcome,[6],inactive
same,outcome,[7],inactive
same,outcome,[8],inactive
same,outcome,[9],inactive
same,outcome,[10],inactive
same,outcome,[11],inactive
same,AC50,[12],31.1 µM (active)
same,outcome,[13],inactive
same,outcome,[14],inactive
FC(F)(F)C(F)(F)C(F)(F)C(F)(F)C(F)(F)C(F)(F)CCI,outcome,[1],inactive
same,outcome,[2],inactive
same,outcome,[16],inactive
same,outcome,[3],inactive
same,outcome,[4],inactive
same,outcome,[5],inactive
same,outcome,[6],inactive
same,outcome,[7],inactive
same,outcome,[8],inactive
same,outcome,[9],inactive
same,outcome,[10],inactive
same,outcome,[11],inactive
same,outcome,[12],inactive
same,outcome,[13],inactive
same,outcome,[14],inactive
C[Si]1(C)O[Si](C)(C)O[Si](C)(C)O[Si](C)(C)O1,outcome,[1],inactive
same,outcome,[2],inactive
same,outcome,[15],inactive
same,outcome,[3],inactive
same,outcome,[4],inactive
same,outcome,[5],inactive
same,outcome,[6],inactive
same,outcome,[7],inactive
same,outcome,[8],inactive
same,outcome,[9],inactive
same,outcome,[10],inactive
same,outcome,[11],inactive
same,outcome,[12],inactive
same,outcome,[13],inactive
same,outcome,[14],inactive
Nc1ccc2c(c1)C(=O)c1ccccc1C2=O,outcome,[1],inactive
same,outcome,[2],inactive
same,outcome,[16],inactive
same,outcome,[3],inactive
same,outcome,[4],inactive
same,outcome,[5],inactive
same,outcome,[6],inactive
same,outcome,[7],inactive
same,outcome,[8],inactive
same,outcome,[9],inactive
same,outcome,[10],inactive
same,outcome,[11],inactive
same,outcome,[12],inactive
same,outcome,[13],inactive
same,outcome,[14],inactive
Cc1ccc(C(C)C)c(O)c1,outcome,[1],inactive
same,outcome,[2],inactive
same,outcome,[15],inactive
same,outcome,[3],inactive
same,outcome,[4],inactive
same,outcome,[5],inactive
same,outcome,[6],inactive
same,AC50,[7],20 µM (active)
same,outcome,[8],inactive
same,outcome,[9],inactive
same,outcome,[10],inactive
same,outcome,[11],inactive
same,outcome,[12],inactive
same,outcome,[13],inactive
same,outcome,[14],inactive
